Our source for the composite z-score and z-score values is PubChem BioAssay.

The source made the active and inactive calls. Unless noted, how the calls were made is not given here.

Assay [1] can be described thus: anti-His antibody binders, primary screen, artefact control for SMM control protein annotation, biochemical, small-molecule microarray, 635 nm fluorescence (AID 1128).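 Further: score merges feature fluorescence with signal-to-noise for each printed compound spot.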 To be noted: anti-His Alexa647 antibody binding, higher = more signal.
The subject of assay [2] is Human papillomavirus type 1a E7 protein (residues 1-88). Kind of assay: HPV1a E7 small-molecule binders, primary screen, biochemical, small-molecule microarray, residues 1-88, 635 nm (AID 1129). The conditions noted are these: small-molecule microarray binding, fluorescence 635 nm; higher = more signal.
The target of assay [3] is Focal adhesion kinase 1 (Homo sapiens) (UniProt Q05397). As to the kind of experiment: small-molecule microarray binders of FAK, primary screen, biochemical, 635/667 nm fluorescence, BSA, DTT (AID 1130).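 Further: composite of spot emission at 667 nm and signal to noise over triplicate slides.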 To be noted: PTK2 binding, 635 nm fluorescence, higher = more signal.
Chain of Focal adhesion kinase 1 (Homo sapiens) (Q05397 whole entry, looked up): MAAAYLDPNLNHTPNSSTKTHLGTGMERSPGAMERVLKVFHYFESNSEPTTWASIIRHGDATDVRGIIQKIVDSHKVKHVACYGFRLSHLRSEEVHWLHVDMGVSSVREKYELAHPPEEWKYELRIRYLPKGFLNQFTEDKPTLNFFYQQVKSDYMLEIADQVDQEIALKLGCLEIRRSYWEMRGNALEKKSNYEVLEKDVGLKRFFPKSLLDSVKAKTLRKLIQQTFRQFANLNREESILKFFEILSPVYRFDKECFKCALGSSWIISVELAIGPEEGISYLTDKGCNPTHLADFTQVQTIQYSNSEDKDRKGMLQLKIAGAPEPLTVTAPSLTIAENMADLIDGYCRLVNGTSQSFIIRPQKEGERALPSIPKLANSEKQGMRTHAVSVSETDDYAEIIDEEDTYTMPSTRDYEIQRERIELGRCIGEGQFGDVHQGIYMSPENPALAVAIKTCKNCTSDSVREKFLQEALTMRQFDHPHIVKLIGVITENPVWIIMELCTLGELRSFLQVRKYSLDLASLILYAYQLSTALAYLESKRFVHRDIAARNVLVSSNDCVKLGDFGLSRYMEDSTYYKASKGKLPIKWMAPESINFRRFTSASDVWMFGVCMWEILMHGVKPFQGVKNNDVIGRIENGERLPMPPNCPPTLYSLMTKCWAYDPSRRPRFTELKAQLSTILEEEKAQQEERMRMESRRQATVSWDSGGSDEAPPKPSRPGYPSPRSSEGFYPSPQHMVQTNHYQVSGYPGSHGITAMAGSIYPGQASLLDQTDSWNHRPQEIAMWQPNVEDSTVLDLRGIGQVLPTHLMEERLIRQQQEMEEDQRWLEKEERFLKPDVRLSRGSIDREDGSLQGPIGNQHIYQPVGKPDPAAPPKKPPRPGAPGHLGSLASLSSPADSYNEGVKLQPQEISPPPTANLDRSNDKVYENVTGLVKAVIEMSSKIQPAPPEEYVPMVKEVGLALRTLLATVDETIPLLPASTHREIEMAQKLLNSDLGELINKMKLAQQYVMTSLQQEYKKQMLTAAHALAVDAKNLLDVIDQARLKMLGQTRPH
The subject of assay [4] is Fibrinogen (Alexa647-labelled). As to the kind of experiment: fibrinogen binders on compound microarrays, profiling panel, artefact control for SMM control-protein annotation, biochemical, small-molecule microarray, 635/667 nm fluorescence (AID 1131).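 Further: z-score merges 667 nm fluorescence with per-spot signal-to-noise over triplicate slides.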 The conditions noted are these: fibrinogen-A647 binding fluorescence, higher = more signal.
The target in assay [5] is Follistatin (Homo sapiens) (UniProt P19883). As to the kind of experiment: follistatin binders on small-molecule microarrays, primary screen, biochemical, small-molecule microarray, 635/667 nm fluorescence (AID 1132). The conditions noted are these: FST binding, 635 nm fluorescence, higher = more signal.
Chain of Follistatin (Homo sapiens) (P19883 whole entry, looked up): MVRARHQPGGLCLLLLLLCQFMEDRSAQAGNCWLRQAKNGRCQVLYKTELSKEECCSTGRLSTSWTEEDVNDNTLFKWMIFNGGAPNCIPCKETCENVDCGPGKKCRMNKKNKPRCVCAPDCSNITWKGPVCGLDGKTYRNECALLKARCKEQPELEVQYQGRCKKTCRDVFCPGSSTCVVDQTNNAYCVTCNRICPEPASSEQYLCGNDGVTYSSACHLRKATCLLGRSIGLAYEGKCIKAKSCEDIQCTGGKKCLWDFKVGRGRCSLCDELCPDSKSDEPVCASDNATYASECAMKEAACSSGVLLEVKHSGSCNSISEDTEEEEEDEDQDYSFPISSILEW
Assay [6] addresses Fibroblast growth factor 2 (Homo sapiens) (UniProt P09038). As to the kind of experiment: FGF2 binders on small-molecule microarrays, primary screen, biochemical, small-molecule microarray, 635/667 nm fluorescence (AID 1133). The conditions noted are these: small-molecule microarray binding, FGF2, fluorescence 635/667; higher = more signal.
Assay [7] is described as follows: mitochondrial membrane potential change in A549 cells, profiling panel, cell-based, JC-1 fluorescence, basal, 24 h, 100 nL (AID 1138).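 Further: A549 lung adenocarcinoma cells under basal conditions with no added stimulus; test concentration not given here.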 The conditions noted are these: higher = more signal.
The subject of another assay is Lefty1. As to the kind of experiment: Lefty1 binders on small-molecule microarrays, primary screen, biochemical, small-molecule microarray, 635/667 nm fluorescence (AID 1139). The conditions noted are these: small-molecule microarray binding, fluorescence 635/667; higher = more signal.
The test system of assay [8] is wheat germ agglutinin (Triticum aestivum), Alexa647-labelled. Kind of assay: wheat germ agglutinin binders on compound microarrays, profiling panel, artefact control for SMM control-protein annotation, biochemical, small-molecule microarray, 635/667 nm fluorescence (AID 1140).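 Further: score merges 667 nm feature emission with signal to noise over triplicate slides.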 The conditions noted are these: WGA-A647 binding, 635 nm fluorescence, higher = more signal.

Assay [9] has as its target Luciferin 4-monooxygenase (Photinus pyralis) (UniProt P08659). Kind of assay: firefly luciferase enzyme inhibitors, primary screen, biochemical, luminescence, purified enzyme, 2006 set (AID 1141).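 Further: cell-free assay with purified firefly luciferase at 100 ng per well in PBS; test concentration not given here.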 To be noted: SteadyGlo luminescence, 30 min, higher = more signal, called active from +8 up or from −8 down.
The test system of assay [10] is Wnt5a (protein binding on small-molecule microarray). Kind of assay: Wnt5a binders on small-molecule microarray, primary screen, biophysical, 635/667 nm fluorescence (AID 1142).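 Further: fluorescence read at 667 nm with signal to noise per printed feature.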 The conditions noted are these: 635 nm fluorescence, higher = more signal.
Assay [11] is described as follows: cell viability in Huh7 cells, primary screen, cytotoxicity control for HCV replication inhibitor project, CellTiter-Glo luminescence, basal, 48 h (AID 1143).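 Further: Huh7 hepatoma cells carrying a hepatitis C replication reporter with no stimulus; test concentration not given here.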 To be noted: Huh7 HCV replicon, higher = more signal, called active from +8 up or from −8 down. For orientation: Cellular ATP, detected with luciferase, serves as a proxy for viable cell number.
A short description of assay [12]: P. aeruginosa biofilm formation inhibitors, primary screen, PAO1 strain, BacTiter-Glo luminescence, LB-PBS (AID 1144). To be noted: 12 h, higher = more signal.
Assay [13] is described as follows: CREB reporter modulators without forskolin, primary screen, cell-based, PC12, CRE-LacZ reporter, unstimulated (AID 1145). The conditions noted are these: no forskolin, luminescence, 4.5 h, higher = more signal, called active from +8 up or from −8 down.
Assay [14] is described as follows: CREB reporter modulators under forskolin, primary screen, cell-based, PC12, CRE-LacZ reporter, forskolin-stimulated (AID 1146).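 Further: PC12 cells with 6xCRE LacZ reporter stimulated by forskolin 10 µM; beta-galactosidase reporter signal reflecting CREB driven transcription.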 The conditions noted are these: luminescence, 4.5 h, higher = more signal, called active from +8 up or from −8 down.
Assay [15] addresses Streptavidin (Streptomyces avidinii) (UniProt P22629). As to the kind of experiment: streptavidin binders on small-molecule microarray, primary screen, artefact control for SMM compound annotation, biophysical, 635/667 nm fluorescence (AID 1147).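 Further: signal reflects streptavidin binding to arrayed compounds as a control protein.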 To be noted: streptavidin binding, higher = more signal.
Assay [16] can be described thus: small-molecule binders of probe aInhba, primary screen, biochemical, small-molecule microarray, 635/667 nm fluorescence (AID 1148).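 Further: score merges 667nm spot fluorescence with signal-to-noise for antibody binding to printed compounds.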 To be noted: higher = more signal.
The target of assay [17] is Torsin-1A (Homo sapiens) (UniProt O14656). Kind of assay: torsin A binders from cell lysate, primary screen, small-molecule microarray, wild-type, 635/667 nm (AID 1149). To be noted: COS7 hTOR1A-WT lysate, 635 nm fluorescence, higher = more signal.
Chain of Torsin-1A (Homo sapiens) (O14656 whole entry, looked up): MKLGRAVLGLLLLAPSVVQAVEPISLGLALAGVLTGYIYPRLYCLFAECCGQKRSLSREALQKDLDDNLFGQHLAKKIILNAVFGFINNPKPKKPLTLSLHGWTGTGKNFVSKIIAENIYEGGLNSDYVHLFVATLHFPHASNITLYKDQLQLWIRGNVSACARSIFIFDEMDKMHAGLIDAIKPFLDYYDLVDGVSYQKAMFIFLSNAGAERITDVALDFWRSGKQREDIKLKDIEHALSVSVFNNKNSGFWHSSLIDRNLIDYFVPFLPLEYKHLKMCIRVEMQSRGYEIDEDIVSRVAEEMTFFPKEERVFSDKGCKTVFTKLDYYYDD
The target is the same in assay [18]. As to the kind of experiment: small-molecule binders of mutant TOR1A in lysate, primary screen, cell lysate, small-molecule microarray, COS7 lysate, 635/667 nm fluorescence (AID 1150).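 Further: score pools 667 nm emission and signal to noise measuring lysate protein binding.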 The conditions noted are these: COS7 hTOR1A mutant lysate, 635 nm fluorescence, higher = more signal.
In assay [19] the test system is Sonic hedgehog protein (Shh). As to the kind of experiment: small-molecule binders of Shh protein, primary screen, biochemical, small-molecule microarray, 635/667 nm fluorescence (AID 1151).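 Further: Shh protein binding to compounds spotted on small-molecule microarray slides; score combines spot fluorescence intensity with signal-to-noise across triplicate slides.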 To be noted: small-molecule microarray binding, 635 nm fluorescence; higher = more signal.

Chain of Fibroblast growth factor 2 (Homo sapiens) (P09038 whole entry, looked up): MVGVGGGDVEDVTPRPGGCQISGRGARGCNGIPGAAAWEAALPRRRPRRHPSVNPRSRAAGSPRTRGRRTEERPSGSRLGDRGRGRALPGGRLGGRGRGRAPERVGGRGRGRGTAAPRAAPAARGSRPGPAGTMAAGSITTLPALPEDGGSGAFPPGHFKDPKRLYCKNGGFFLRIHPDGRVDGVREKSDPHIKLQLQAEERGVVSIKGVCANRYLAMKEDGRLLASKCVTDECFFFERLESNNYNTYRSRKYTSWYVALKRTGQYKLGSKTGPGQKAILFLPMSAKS
Chain of Streptavidin (Streptomyces avidinii) (P22629 whole entry, looked up): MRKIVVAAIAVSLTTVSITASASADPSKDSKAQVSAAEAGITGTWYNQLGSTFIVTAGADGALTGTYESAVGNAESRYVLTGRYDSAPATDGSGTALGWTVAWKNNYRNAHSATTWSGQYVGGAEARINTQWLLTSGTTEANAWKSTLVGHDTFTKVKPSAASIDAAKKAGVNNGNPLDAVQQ
Chain of Luciferin 4-monooxygenase (Photinus pyralis) (P08659 whole entry, looked up): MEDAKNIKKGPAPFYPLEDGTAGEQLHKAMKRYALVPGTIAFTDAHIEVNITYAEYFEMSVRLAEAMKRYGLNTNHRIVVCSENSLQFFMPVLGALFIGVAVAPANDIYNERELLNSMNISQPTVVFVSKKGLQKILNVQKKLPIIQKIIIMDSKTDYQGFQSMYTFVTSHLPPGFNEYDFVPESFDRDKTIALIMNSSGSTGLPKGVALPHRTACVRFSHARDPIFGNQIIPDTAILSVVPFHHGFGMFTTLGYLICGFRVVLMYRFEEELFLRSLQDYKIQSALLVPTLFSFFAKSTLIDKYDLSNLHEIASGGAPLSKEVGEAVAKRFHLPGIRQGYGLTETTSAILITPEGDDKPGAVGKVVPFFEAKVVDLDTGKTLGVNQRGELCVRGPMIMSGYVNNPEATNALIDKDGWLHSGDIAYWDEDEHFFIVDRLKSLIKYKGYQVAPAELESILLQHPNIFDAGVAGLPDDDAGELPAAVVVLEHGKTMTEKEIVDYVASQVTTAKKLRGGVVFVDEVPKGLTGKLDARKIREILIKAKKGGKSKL

As to `NC(=O)[C@@]1(CCS(=O)(=O)c2ccccc2)N=C(c2ccc(OCCCO)cc2)O[C@H]1c1ccccc1`, the composite z-score in assay [1] is 2.14; in assay [2], 1.27; in assay [3], 0.533; in assay [4] it was 1.02; in [5], 0.78; in assay [6] it was -0.507. Moreover, the composite z-score was -0.0434 in the assay with Lefty1; 1.17 in assay [8]; 0.211 in assay [10]; 0.856 in [15]; 0.0872 in assay [16]; 0.699 with Torsin-1A (Homo sapiens) [17]. Further, the composite z-score is 0.799 with Torsin-1A (Homo sapiens) [18] and -1.2 in assay [19]. Besides, the z-score in assay [7] was -0.309; in assay [9] it was 0.155 (inactive); in [11] it was -5.04 (inactive); in [12] it was 0.814 (inactive); in assay [13], 0.0451 (inactive); in assay [14] it was -1.38 (inactive).
`C=CCOC(=O)[C@H]1[C@@H]2C(=O)O[C@@H](c3ccccc3)[C@@H](c3ccccc3)N2[C@@H](c2ccc(OCCOC(=O)[C@H]3C[C@H]4C(=O)N[C@@H](CCCC[N+](C)(C)C)C(=O)N4[C@H]3c3ccc(O)cc3)cc2)[C@]12C(=O)Nc1ccccc12`: the composite z-score in assay [1] is 0.94; in [2] it was -0.0508; in [3] it was 0.193; in assay [4] it was 0.252; in assay [5], 1.16; in [6], 0.703. The composite z-score in the assay with Lefty1 is 0.653; in assay [8], 0.22; in [10], 0.0385; in assay [15] it was -0.22; in assay [16], -0.258; with Torsin-1A (Homo sapiens) [17] it was 0.475. Moreover, the results for the composite z-score (with Torsin-1A (Homo sapiens) [18]; in assay [19]) were 0.846 and 1.18, respectively. Also, the z-score in assay [7] is 0.193; in assay [9] it was -1.28 (inactive); in assay [11], -0.236 (inactive); in assay [12] it was -0.968 (inactive); in [13] it was -1.62 (inactive); in [14] it was -1.06 (inactive).
As to `COCCCNC(=O)[C@]1(Cc2ccccc2N=[N+]=[N-])N=C(c2ccc(OCCCO)cc2)O[C@@H]1c1ccccc1CN=[N+]=[N-]`, the composite z-score in assay [1] is 2.33; in [2], 1.22; in assay [3], 0.631; in [4] it was 0.947; in [5] it was 1.35; in assay [6], 0.449. The composite z-score turned out to be 0.231 in the assay on Lefty1; 1.12 in assay [8]; 0.823 in assay [10]; 1.11 in [15]; 0.442 in [16]; 0.673 with Torsin-1A (Homo sapiens) [17]. The composite z-score with Torsin-1A (Homo sapiens) [18] amounted to 0.57; in assay [19], 0.26. In addition, the z-score in assay [7] was -0.418; in [9], -2.5 (inactive); in assay [11] it was -5.15 (inactive); in [12], -0.421 (inactive); in [13] it was 0.825 (inactive); in [14] it was -1.47 (inactive).
As to `[N-]=[N+]=NCc1ccccc1C[C@]1(C(N)=O)N=C(c2ccc(OCCCO)cc2)O[C@H]1c1ccccc1N=[N+]=[N-]`, the composite z-score in assay [1] is 2.21; in assay [2], 1.19; in [3], 0.394; in assay [4] it was 0.751; in assay [5] it was 0.847; in assay [6] it was -0.386. Moreover, the composite z-score in the assay on Lefty1 was found to be 0.0874; in assay [8], 1.03; in assay [10], 0.451; in [15] it was 0.978; in assay [16], 0.0906; in the assay with Torsin-1A (Homo sapiens) [17], 0.0331. Besides, the composite z-score in the assay with Torsin-1A (Homo sapiens) [18] is 0.652; in assay [19], -0.413. The z-score in assay [7] was -0.542; in assay [9], -10.3 (active); in [11] it was -1.84 (inactive); in assay [12] it was -0.43 (inactive); in assay [13] it was -0.254 (inactive); in assay [14], 0.248 (inactive).
As to `O=C1C2C=CC(C(O)CCc3ccccc3)N(Nc3ccccc3)C2C(=O)N1c1ccccc1` (stereo not given), the composite z-score was 1.89 in assay [1]; 1.23 in assay [2]; 0.477 in [3]; 0.889 in assay [4]; 0.471 in [5]; -0.464 in assay [6]. The composite z-score came out at 0.38 in the assay with Lefty1; 1.44 in assay [8]; 0.742 in assay [10]; 2.32 in assay [15]; 0.372 in assay [16]; 0.143 with Torsin-1A (Homo sapiens) [17]. Moreover, the composite z-score is 0.82 in the assay with Torsin-1A (Homo sapiens) [18] and -0.365 in assay [19]. Besides, the z-score in assay [7] is -0.411; in assay [9] it was -0.0874 (inactive); in assay [11], 0.267 (inactive); in assay [12], -0.857 (inactive); in [13], 0.819 (inactive); in assay [14], -0.0219 (inactive).
